In article PMC7862700, “An all-to-all approach to the identification of sequence-specific readers for epigenetic DNA modifications on cytosine”:

Legend:
Assay in all cases: DAPPL (digital affinity profiling via proximity ligation, sequencing); 10 mM Tris-HCl pH 7.5, 50 mM NaCl, 1 mM DTT, 4% glycerol, room temperature, 30 min; GST-TFs on glutathione beads, 16-mer random dsDNA library, 0.1% formaldehyde crosslink after washing; high values mean tight binding
Conditions in all cases: protein: recombinant; tags: N-terminal GST; dsDNA, one strand shown
[1] = molecular target: T1, FLI1 (Homo sapiens, UniProt Q01543 1-452)
T1 sequence: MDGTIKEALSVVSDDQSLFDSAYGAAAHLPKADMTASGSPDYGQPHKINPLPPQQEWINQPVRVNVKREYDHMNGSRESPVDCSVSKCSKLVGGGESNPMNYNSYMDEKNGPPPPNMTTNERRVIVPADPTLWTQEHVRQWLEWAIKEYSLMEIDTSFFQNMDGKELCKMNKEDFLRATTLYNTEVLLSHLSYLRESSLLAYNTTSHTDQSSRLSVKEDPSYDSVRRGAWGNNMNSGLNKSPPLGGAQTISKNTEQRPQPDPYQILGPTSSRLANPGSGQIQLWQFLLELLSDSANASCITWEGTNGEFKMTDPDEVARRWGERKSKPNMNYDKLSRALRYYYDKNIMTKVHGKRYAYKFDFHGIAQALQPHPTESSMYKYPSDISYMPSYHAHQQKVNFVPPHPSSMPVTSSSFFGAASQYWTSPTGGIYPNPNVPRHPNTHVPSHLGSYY
Method in brief: (§1)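 Binding signal is defined as a hexamer's read frequency for one factor over its frequency for the tag-only sample. To obtain reads, GST-fused human transcription factors were expressed in yeast, captured on glutathione beads, barcoded with DNA and pooled with that sample. Pools met 200 nmole of a 16-mer random double-stranded DNA library in Tris/NaCl/DTT/glycerol buffer for 30 min at room temperature before washing, 0.1% formaldehyde crosslinking, proximity ligation (BsaI/T4 ligase, 1 h, 37 °C), PCR and Illumina NextSeq500 sequencing.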

[2] = molecular target: T2, ELK1 (Homo sapiens, UniProt P19419 1-428)
T2 sequence: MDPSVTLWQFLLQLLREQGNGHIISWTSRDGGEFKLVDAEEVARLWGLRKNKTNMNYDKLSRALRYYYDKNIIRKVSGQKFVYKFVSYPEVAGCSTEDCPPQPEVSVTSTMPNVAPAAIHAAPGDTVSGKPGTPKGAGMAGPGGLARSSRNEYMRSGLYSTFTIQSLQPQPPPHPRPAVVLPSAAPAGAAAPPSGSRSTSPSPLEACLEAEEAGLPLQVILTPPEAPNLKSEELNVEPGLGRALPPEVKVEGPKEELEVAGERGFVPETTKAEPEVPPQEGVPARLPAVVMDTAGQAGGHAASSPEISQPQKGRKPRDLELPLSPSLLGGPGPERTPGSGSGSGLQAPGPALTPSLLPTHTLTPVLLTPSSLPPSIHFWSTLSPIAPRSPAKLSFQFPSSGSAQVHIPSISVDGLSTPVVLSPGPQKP
Method in brief: as §1

[3] = molecular target: T3, GABPA (Homo sapiens, UniProt Q06546 1-454)
T3 sequence: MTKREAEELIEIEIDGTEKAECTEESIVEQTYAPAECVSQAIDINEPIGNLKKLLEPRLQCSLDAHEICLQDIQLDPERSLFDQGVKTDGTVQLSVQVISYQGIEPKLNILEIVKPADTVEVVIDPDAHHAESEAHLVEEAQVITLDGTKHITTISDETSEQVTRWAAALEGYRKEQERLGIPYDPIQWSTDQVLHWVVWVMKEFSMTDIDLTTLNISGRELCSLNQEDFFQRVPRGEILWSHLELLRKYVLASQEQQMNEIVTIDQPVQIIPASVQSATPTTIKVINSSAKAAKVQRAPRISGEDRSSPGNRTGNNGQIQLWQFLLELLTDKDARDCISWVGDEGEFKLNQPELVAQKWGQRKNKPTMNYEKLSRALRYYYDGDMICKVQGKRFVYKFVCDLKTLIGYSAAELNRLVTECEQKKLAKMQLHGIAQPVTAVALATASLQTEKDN
Method in brief: as §1

[4] = molecular target: ELF1 (Homo sapiens, UniProt P32519 1-619)
Method in brief: as §1

[5] = molecular target: T4, EHF (Homo sapiens, UniProt Q9NZC4 1-300)
T4 sequence: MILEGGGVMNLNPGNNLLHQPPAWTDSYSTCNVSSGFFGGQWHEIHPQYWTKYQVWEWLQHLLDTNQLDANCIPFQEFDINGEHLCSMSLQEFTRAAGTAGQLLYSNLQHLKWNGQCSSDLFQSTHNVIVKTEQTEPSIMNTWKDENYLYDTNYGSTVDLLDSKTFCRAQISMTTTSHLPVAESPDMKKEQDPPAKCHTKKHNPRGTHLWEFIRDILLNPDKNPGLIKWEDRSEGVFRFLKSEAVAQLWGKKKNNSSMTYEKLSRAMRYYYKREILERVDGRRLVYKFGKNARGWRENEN
Method in brief: as §1

[6] = molecular target: SPI1 (Homo sapiens, UniProt P17947 1-270)
Method in brief: as §1

[7] = molecular target: T5, ELK3 (Homo sapiens, UniProt P41970 1-407)
T5 sequence: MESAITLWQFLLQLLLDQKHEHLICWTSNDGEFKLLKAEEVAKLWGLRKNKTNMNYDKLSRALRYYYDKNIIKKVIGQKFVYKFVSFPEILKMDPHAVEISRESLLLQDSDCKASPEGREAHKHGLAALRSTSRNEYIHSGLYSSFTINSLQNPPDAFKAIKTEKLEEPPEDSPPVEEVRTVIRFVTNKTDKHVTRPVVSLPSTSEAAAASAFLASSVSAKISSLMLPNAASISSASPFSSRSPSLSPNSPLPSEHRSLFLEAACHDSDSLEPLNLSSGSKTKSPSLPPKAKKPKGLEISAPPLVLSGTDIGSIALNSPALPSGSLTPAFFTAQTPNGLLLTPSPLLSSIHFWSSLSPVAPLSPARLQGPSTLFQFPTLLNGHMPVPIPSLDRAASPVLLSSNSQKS
Method in brief: as §1

[8] = molecular target: T6, FEV (Homo sapiens, UniProt Q99581 1-238)
T6 sequence: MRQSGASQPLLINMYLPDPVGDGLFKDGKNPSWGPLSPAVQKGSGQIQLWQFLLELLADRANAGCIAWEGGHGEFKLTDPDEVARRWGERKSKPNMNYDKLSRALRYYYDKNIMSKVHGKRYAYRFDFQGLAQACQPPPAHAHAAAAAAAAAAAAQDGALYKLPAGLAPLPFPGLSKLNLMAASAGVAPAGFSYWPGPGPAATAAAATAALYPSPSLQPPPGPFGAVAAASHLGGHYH
Method in brief: as §1

[9] = molecular target: ETV5 (Homo sapiens, UniProt P41161 1-510)
Method in brief: as §1

[10] = molecular target: T7, SPIC (Homo sapiens, UniProt Q8N5J4 1-248)
T7 sequence: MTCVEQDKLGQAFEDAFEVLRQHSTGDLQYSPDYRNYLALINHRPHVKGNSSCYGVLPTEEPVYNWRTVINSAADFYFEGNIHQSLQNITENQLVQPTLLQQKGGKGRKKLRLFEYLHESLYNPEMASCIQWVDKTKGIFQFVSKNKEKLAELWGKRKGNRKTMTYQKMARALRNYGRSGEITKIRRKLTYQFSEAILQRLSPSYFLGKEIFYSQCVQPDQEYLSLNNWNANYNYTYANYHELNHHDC
Method in brief: as §1

[11] = molecular target: ELF4 (Homo sapiens, UniProt Q99607 1-663)
Method in brief: as §1

[12] = molecular target: ETV1 (Homo sapiens, UniProt P50549 1-477)
Method in brief: as §1

[13] = molecular target: T8, ERF (Homo sapiens, UniProt P50548 1-548)
T8 sequence: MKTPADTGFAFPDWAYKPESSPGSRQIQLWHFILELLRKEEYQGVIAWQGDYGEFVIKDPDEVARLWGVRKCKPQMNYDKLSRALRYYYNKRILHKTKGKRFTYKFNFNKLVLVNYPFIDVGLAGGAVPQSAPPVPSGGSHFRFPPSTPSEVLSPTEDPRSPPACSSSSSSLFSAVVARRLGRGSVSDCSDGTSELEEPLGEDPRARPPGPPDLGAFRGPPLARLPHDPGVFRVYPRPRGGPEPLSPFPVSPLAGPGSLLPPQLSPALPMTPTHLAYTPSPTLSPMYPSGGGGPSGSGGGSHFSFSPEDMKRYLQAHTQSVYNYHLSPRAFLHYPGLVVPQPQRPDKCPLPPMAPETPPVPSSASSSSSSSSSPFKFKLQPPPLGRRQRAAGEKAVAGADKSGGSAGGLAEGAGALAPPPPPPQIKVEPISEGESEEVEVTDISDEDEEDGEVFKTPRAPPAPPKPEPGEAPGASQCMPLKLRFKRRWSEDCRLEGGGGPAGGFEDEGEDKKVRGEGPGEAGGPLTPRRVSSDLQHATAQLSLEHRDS
Method in brief: as §1

[14] = molecular target: T9, ETV3L (Homo sapiens, UniProt Q6ZN32 1-361)
T9 sequence: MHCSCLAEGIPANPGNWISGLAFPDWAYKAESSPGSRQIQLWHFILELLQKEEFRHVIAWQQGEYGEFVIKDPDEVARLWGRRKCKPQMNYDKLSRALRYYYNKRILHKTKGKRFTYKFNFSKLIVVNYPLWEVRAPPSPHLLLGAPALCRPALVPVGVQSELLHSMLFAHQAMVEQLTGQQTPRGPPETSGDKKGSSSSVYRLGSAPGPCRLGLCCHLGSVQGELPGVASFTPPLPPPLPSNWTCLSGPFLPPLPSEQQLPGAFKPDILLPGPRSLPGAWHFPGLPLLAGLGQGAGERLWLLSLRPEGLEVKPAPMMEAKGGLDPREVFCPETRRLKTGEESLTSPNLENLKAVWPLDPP
Method in brief: as §1

[15] = molecular target: T10, ETS2 (Homo sapiens, UniProt P15036 1-469)
T10 sequence: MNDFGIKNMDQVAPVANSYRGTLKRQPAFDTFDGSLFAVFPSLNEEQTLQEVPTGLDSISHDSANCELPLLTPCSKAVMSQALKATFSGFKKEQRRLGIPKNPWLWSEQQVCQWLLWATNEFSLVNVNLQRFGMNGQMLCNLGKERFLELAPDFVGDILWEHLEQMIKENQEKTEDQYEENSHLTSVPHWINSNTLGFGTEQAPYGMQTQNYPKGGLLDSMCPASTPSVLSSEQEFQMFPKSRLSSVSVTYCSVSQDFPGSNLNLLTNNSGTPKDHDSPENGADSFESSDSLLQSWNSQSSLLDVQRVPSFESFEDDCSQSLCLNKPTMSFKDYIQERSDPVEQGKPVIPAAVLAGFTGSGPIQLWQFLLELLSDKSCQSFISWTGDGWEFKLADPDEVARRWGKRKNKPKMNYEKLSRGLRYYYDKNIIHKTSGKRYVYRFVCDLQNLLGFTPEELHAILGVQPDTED
Method in brief: as §1

[16] = molecular target: T11, ETV3 (Homo sapiens, UniProt P41162-2 1-143)
T11 sequence: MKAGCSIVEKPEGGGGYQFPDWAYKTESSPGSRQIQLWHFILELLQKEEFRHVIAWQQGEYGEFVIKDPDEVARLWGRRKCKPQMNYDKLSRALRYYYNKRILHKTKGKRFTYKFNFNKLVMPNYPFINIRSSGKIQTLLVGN
Method in brief: as §1

[17] = molecular target: ETV6 (Homo sapiens, UniProt P41212 1-452)
Method in brief: as §1

[18] = molecular target: T12, ERG (Homo sapiens, UniProt P11308 1-479)
T12 sequence: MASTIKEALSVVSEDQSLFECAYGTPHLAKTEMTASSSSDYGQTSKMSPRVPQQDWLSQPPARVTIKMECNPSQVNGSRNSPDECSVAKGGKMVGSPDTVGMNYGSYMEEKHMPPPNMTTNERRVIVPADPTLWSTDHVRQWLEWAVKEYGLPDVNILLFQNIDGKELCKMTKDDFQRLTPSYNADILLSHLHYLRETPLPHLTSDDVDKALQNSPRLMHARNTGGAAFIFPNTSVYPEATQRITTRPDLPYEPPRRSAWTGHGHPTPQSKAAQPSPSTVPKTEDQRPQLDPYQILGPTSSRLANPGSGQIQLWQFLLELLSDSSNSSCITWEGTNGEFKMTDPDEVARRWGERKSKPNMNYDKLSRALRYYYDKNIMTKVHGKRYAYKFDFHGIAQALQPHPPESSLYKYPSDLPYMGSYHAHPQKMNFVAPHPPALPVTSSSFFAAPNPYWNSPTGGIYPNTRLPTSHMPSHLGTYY
Method in brief: as §1

[19] = molecular target: SPIB (Homo sapiens, UniProt Q01892 1-262)
Method in brief: as §1

ETV5, sequence (P41161 whole entry): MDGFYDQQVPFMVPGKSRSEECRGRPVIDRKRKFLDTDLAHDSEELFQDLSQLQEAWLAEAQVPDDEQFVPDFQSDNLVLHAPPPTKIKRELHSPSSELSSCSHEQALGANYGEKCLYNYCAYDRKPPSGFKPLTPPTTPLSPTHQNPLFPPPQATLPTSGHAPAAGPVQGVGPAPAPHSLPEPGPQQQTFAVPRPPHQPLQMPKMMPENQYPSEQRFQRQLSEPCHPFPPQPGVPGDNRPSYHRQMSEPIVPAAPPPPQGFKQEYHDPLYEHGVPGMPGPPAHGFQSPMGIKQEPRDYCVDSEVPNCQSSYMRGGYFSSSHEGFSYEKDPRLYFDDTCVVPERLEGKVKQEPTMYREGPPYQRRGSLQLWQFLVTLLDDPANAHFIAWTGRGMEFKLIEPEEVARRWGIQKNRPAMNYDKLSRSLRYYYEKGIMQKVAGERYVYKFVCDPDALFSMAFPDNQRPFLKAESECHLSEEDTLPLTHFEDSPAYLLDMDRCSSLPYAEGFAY
ELF4, sequence (Q99607 whole entry): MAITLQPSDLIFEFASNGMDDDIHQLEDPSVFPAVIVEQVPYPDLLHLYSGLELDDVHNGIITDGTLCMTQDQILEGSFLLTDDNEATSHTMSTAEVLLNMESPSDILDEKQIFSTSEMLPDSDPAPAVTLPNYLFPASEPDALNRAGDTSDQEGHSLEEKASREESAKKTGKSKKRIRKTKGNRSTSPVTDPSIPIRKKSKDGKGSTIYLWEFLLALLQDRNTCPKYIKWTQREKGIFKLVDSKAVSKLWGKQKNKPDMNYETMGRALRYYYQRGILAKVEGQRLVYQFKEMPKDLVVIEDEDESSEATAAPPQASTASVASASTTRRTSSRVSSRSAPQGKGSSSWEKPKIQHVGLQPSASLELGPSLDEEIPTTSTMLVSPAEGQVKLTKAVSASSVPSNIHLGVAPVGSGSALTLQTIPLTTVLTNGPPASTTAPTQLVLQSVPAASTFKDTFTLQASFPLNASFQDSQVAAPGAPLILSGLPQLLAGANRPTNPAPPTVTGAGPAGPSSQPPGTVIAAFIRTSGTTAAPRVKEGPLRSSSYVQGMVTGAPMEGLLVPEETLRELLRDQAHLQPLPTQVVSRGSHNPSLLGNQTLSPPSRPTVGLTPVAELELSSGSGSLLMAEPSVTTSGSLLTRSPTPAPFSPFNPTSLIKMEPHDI
ELF1, sequence (P32519 whole entry): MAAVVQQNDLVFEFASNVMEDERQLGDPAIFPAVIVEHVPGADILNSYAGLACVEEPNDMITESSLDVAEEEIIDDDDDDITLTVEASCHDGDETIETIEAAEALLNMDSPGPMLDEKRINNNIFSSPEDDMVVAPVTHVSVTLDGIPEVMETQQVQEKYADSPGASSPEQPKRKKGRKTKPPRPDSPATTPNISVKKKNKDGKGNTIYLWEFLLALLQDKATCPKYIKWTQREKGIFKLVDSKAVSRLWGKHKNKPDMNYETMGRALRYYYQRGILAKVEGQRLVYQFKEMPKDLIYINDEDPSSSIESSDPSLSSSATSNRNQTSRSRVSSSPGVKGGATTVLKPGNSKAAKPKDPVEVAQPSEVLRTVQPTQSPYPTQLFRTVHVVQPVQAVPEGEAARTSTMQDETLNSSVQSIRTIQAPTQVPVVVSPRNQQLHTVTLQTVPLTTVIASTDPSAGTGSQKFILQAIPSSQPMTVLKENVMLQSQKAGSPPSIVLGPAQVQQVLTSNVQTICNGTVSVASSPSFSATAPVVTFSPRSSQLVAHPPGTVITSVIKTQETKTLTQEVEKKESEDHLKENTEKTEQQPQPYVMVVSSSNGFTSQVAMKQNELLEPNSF
SPIB, sequence (Q01892 whole entry): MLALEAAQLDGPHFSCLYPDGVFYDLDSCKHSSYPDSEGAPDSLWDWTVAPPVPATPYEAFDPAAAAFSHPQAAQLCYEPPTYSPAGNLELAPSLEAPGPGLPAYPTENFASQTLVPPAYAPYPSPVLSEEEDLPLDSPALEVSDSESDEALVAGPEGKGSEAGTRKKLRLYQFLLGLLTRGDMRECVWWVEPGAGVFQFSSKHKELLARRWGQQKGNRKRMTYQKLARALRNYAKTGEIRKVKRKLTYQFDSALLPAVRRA
ETV6, sequence (P41212 whole entry): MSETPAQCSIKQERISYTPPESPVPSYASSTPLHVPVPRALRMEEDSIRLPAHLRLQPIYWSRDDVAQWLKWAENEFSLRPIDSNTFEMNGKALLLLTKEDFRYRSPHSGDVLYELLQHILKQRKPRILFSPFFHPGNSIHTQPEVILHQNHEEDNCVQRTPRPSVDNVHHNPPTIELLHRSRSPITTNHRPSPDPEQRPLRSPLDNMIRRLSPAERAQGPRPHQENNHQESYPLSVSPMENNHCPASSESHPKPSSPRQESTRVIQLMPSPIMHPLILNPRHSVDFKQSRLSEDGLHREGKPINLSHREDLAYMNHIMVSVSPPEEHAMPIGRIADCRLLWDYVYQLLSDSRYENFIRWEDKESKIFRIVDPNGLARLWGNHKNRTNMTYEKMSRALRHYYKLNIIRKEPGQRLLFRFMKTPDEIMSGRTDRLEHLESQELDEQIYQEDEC
ETV1, sequence (P50549 whole entry): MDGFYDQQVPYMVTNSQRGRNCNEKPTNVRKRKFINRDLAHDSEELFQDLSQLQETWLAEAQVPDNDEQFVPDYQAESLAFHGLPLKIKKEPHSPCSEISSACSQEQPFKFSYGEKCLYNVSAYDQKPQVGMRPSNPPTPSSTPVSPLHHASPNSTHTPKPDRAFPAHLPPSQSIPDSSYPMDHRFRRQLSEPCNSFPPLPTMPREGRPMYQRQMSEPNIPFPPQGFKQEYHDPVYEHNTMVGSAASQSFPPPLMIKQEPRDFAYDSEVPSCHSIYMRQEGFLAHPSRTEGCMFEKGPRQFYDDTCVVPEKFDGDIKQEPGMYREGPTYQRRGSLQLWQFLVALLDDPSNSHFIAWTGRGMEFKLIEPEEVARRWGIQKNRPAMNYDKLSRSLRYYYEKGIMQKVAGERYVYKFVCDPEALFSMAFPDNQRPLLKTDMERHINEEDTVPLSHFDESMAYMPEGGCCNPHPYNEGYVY

| Sequence | binding signal [1] | binding signal [2] | binding signal [3] | binding signal [4] | binding signal [5] | binding signal [6] | binding signal [7] | binding signal [8] | binding signal [9] | binding signal [10] | binding signal [11] | binding signal [12] | binding signal [13] | binding signal [14] | binding signal [15] | binding signal [16] | binding signal [17] | binding signal [18] | binding signal [19] |
| --- | --- | --- | --- | --- | --- | --- | --- | --- | --- | --- | --- | --- | --- | --- | --- | --- | --- | --- | --- |
| TGCGGC | 1.06 fold enrichment (6-mer frequency, TF over GST control) | 1.04 fold enrichment (6-mer frequency, TF over GST control) | 1.09 fold enrichment (6-mer frequency, TF over GST control) | 1.05 fold enrichment (6-mer frequency, TF over GST control) | 1.07 fold enrichment (6-mer frequency, TF over GST control) | 1.11 fold enrichment (6-mer frequency, TF over GST control) | 1.01 fold enrichment (6-mer frequency, TF over GST control) | 1.02 fold enrichment (6-mer frequency, TF over GST control) | 1.06 fold enrichment (6-mer frequency, TF over GST control) | 1.19 fold enrichment (6-mer frequency, TF over GST control) | 1.13 fold enrichment (6-mer frequency, TF over GST control) | 1.08 fold enrichment (6-mer frequency, TF over GST control) | 1.14 fold enrichment (6-mer frequency, TF over GST control) | 1.03 fold enrichment (6-mer frequency, TF over GST control) | 1.05 fold enrichment (6-mer frequency, TF over GST control) | 1.03 fold enrichment (6-mer frequency, TF over GST control) | 1 fold enrichment (6-mer frequency, TF over GST control) | – | – |
| CGCTGG | 1.05 fold enrichment (6-mer frequency, TF over GST control) | – | – | 1.08 fold enrichment (6-mer frequency, TF over GST control) | 1 fold enrichment (6-mer frequency, TF over GST control) | – | – | 1.02 fold enrichment (6-mer frequency, TF over GST control) | 1 fold enrichment (6-mer frequency, TF over GST control) | 1.01 fold enrichment (6-mer frequency, TF over GST control) | 1.02 fold enrichment (6-mer frequency, TF over GST control) | – | 1.05 fold enrichment (6-mer frequency, TF over GST control) | 1.03 fold enrichment (6-mer frequency, TF over GST control) | 1.1 fold enrichment (6-mer frequency, TF over GST control) | 1.12 fold enrichment (6-mer frequency, TF over GST control) | – | 1.03 fold enrichment (6-mer frequency, TF over GST control) | 1.01 fold enrichment (6-mer frequency, TF over GST control) |
